Experimental data reported in the supplement of paper PMC11417369.
± gives the standard deviation of the averaged measurements. The full ranking holds about 25,000 sequences; the median of “ln(normalized median fluorescence intensity)” is about 8.9, and the highest 2% start at about 10. The full list was thinned out, with the highest values kept by preference.

system: PfAP2-LT AP2 domain (GST-tagged); assay: gcPBM binding intensity (ln(normalized median fluorescence intensity)); higher = stronger DNA binding
Procedure, shortened: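 Using an Agilent 4 × 180k array, primer-extended double-stranded 36-bp intergenic genomic probes and negative controls were exposed for 1 h to GST-fused P. falciparum DNA-binding domains expressed in E. coli. Binding was carried out in 1× PBS with 1% milk, 0.2 mg/ml BSA, 0.5% salmon testes DNA and 0.03% Triton X-100, and protein was detected with Alexa488 anti-GST antibody and a 488 nm scan. Binding intensity is the highest Masliner-normalised natural-log median intensity across replicate spots of either probe orientation.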

Row | Sequence | gcPBM binding intensity (ln)
1 | AAAAAAAAAAGACACACACACACACGGACACATACA [CACACA_site7363] | 10.3 ± 0.13
2 | ATCATAATTTATTATACACACAATACGTGACCTATT [CACACA_site6977] | 9.24 ± 0.47
3 | CGCACACGCAGACACACACACACATATAAATAAATA [CACACA_site7101] | 9.74 ± 0.37
4 | TATGATACATAATATACATGCATACACAACATTCAG [TGCATGCA_site487] | 8.94 ± 0.37
5 | TTATAATAAAATGAATATATATAATTTAAAATATTT [CACACA_negctrl_site1651] | 8.27 ± 0.54
6 | AAATTATAATATAATACACACATAAAAAAAAAAAAA [CACACA_site7] | 8.93 ± 0.47
7 | TGGGAAAAAATATATGCACACCCCCCAAAAAAAAAA [CACACA_site8696] | 10.48 ± 0.071
8 | ATAAAGCACACCGACACACACATATATATATATATA [CACACA_site1047] | 10.54 ± 0.099
9 | TATATATATATATATATATATATATATATATGTATA [TGCATGCA_negctrl_site17] | 9.8 ± 0.38
10 | TAGAATATCCCCTACACACCCAAATAATTTACAAAT [CACACA_site4825] | 9.3 ± 0.35
11 | CTAAATATATAAAAAAGTACAAAATAAATAATAATT [XGTACX_site2442] | 8.79 ± 0.46
12 | ATAGTATACGGACACACACACACACCGATATATATA [CACACA_site5032] | 10.3 ± 0.38
13 | CTATATAATATGAGCACACATAAGATTTGGTGTTAT [CACACA_site744] | 8.93 ± 0.34
14 | AAAAAAAAAAAAAACACACACACACGCATAAATATA [CACACA_site6217] | 9.95 ± 0.28
15 | CTAATGATCATATATACACACACACTAATAAAAAAA [CACACA_site9329] | 9.64 ± 0.14
16 | ATATATTATATGTACACACACATATAAGGGATTATA [CACACA_site5] | 9.28 ± 0.4
17 | TTTTACACTTTTTTTTGTACACACTAAAAAGATTAA [XGTACX_site8407] | 8.59 ± 0.52
18 | CACGCATACAGACACACACACACACGGATATAAATA [CACACA_site6445] | 10.2 ± 0.4
19 | AAAAGTTATAGACACACACACATATAAATATAGATT [CACACA_site6617] | 9.57 ± 0.3
20 | GGAATAACCAGACACACACACACATATAAATATGTA [CACACA_site7632] | 10.1 ± 0.41
21 | TACACAAAAATAAACACACACACATATAAATAAATA [CACACA_site6599] | 9.76 ± 0.3
22 | AATAAATTGAAACACACACACACATATATATATATA [CACACA_site848] | 10.17 ± 0.042

Row | Sequence | gcPBM binding intensity (ln)
23 | ACCTTTTGGATTATATGTACATATATATATATATAT [XGTACX_site2687] | 9.61 ± 0.26
24 | GCCAAAAGGATATGCACACACACACCCATATATATA [CACACA_site2198] | 9.94 ± 0.42
25 | AGTATAAAATTTGGTTGTACATTTTTAAAAAAATTA [XGTACX_site7519] | 8.29 ± 0.42
26 | TATTGTTTTAAAGAGACATGCAATATATATTATTCC [TGCATGCA_site752] | 8.51 ± 0.42
27 | TAGTATAATATGAACACACACACACGCACAAAAAAA [CACACA_site7035] | 9.94 ± 0.27
28 | TTTTTAAAAAAGATAAGCGAAAGAATTAATTTTTAA [GTGCAC_negctrl_site197] | 8.13 ± 0.52
29 | TATACACATATATAAACACACAAAAAAAAAAAAAAA [CACACA_site7041] | 8.88 ± 0.49
30 | TTTCTTAAATATATTGAGGAATAAAAAGAAGAAAAG [GTGCAC_negctrl_site281] | 8.33 ± 0.4
31 | AAAAAAAAAACACGCGCACACACACCCACCCACCCA [CACACA_site8689] | 10.365 ± 0.0071
32 | TAATATCAAACCTATAGTACATAAGGTATAAAAAAG [XGTACX_site3533] | 8.86 ± 0.44
33 | TACACAAGGGGAAAAATATATATATATATATATATA [TGCATGCA_negctrl_site217] | 9.88 ± 0.028
34 | CAACAAAAGAAACACACACACACAAACACAAAAAAA [CACACA_site3389] | 9.91 ± 0.16
35 | ACACATACTAAAATGTTGTGAAATATGATAATGTGA [CACACA_negctrl_site851] | 9.11 ± 0.47
36 | TTGAAATATACGTAAGTAAATTTCATTTGGTTGTGT [XGTACX_negctrl_site600] | 8.77 ± 0.47
37 | TGTTTATTTAATAATATTTTTTTTTTTATTATATTA [XGTACX_negctrl_site56] | 8.31 ± 0.54
38 | AAAAAAAAAAAAAACACACACACACCCATAAATATA [CACACA_site151] | 10.2 ± 0.15
39 | AAAAAAAAAACATACACACATACATACATATATATT [CACACA_site949] | 9.28 ± 0.27
40 | AAATAAATAAATAAATAAACAAATATGTATAAATGG [XGTACX_negctrl_site153] | 8.85 ± 0.51
41 | AGTAAATTATATATCTGTACATATATATATGTGTAT [XGTACX_site5519] | 9.04 ± 0.28
42 | TATATATATATATATGTGCGCATTACTTTAAGAATA | 9.6 ± 0.25
43 | TTTACATTTCAGTAGACACACAAAAAATAATACTAA [CACACA_site512] | 8.76 ± 0.43
44 | TATACAGATAAATACACACACATATATATATATATA [CACACA_site4178] | 10.2 ± 0.33
